“And” between values parts separate entries of the source, which are not always exact repeats. Identical values can stand only once. Where a structure was tested more than once in an assay, its records may differ in their call. The source made the active and inactive calls. A call without a number means that no potency is given here. Unless noted, calls come from the whole dose curve; as a rule, active = well fitted curve in the direction sought with a large enough effect in the repeat runs; inconclusive = weak or mixed curves; inactive = no such curve, though single readings can be large; an effect the other way counts as inactive or inconclusive.
Key:
[1] = qHTS assay to identify small molecule antagonists of the glucocorticoid receptor (GR) signaling pathway - cell viability counter screen (AID 720693); note: nearly all actives have a fitted effect of over 55% in size
[2] = qHTS assay for identifying genotoxic compounds that show differential cytotoxicity against isogenic chicken DT40 cell lines with known DNA damage response pathways - Rev3 mutant cell line (AID 743014); note: nearly all actives have a fitted effect of over 55% in size; note: potency is the fitted concentration of half-maximal effect
[3] = qHTS assay for identifying genotoxic compounds that show differential cytotoxicity against isogenic chicken DT40 cell lines with known DNA damage response pathways - Rad54/Ku70 mutant cell line (AID 743015); note: nearly all actives have a fitted effect of over 60% in size; note: potency is the fitted concentration of half-maximal effect
[4] = qHTS assay to identify small molecule antagonists of the androgen receptor (AR) signaling pathway - cell viability counter screen (AID 743033; note: nearly all actives have a fitted effect of over 45% in size)
[5] = qHTS assay to identify small molecule antagonists of the thyroid receptor (TR) signaling pathway - cell viability counter screen (AID 743064); note: nearly all actives have a fitted effect of over 50% in size; note: potency is the fitted concentration of half-maximal effect
Summary of the method: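 Rat GH3 pituitary tumor cells stably expressing two TR response elements driving luciferase were plated, rested 4 h, then dosed with library compounds and T3 (1 nM final). After 23.5 h at 37 °C, CellTiter-Fluor was added for 30 min and fluorescence recorded.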

[6] = qHTS assay to identify small molecule antagonists of the thyroid receptor (TR) signaling pathway (AID 743065); note: nearly all actives have a fitted effect of over 55% in size; note: potency is the fitted concentration of half-maximal effect
Summary of the method: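 GH3.TRE-Luc rat pituitary cells (two TREs driving luciferase) were dosed with compound, then stimulated with 1 nM T3 (final) for 23.5 h at 37 C. ONE-Glo luminescence was the read-out, with CellTiter-Fluor fluorescence as the cytotoxicity counter-screen.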

[7] = tested on: thyroid hormone receptor (rat, GH3 cells); assay: qHTS assay to identify small molecule agonists of the thyroid receptor (TR) signaling pathway (AID 743066; calls by dose curve)
[8] = target: Estrogen receptor (Homo sapiens) (UniProt P03372); assay: qHTS assay to identify small molecule antagonists of the estrogen receptor alpha (ER-alpha) signaling pathway (AID 743069; active = well fitted curve in the direction sought with a large enough effect in the signal ratio in the repeat runs, not every such curve was filed as active; inconclusive = weak or mixed curves, or effect the other way; inactive = no such curve, though single readings can be large or run the other way; the % refers to the signal ratio; note: potency is the fitted concentration of half-maximal effect)
Summary of the method: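 HEK293 ER-alpha-UAS-bla GripTite cells, held overnight in 2% charcoal-stripped FBS, 5,000 cells/well, preincubated 4 h, then compound plus 17beta-estradiol for 18 h at 37C. Beta-lactamase read by LiveBLAzer B/G FRET substrate, 2 h at room temperature.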

[9] = qHTS assay to identify small molecule antagonists of the estrogen receptor alpha (ER-alpha) signaling pathway - cell viability counter screen (AID 743074; calls by dose curve;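 note: HEK293 cells carrying ER-alpha-UAS-bla reporter stimulated with 17beta-estradiol; nearly all actives have a fitted effect of over 45% in size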)
[10] = target: Estrogen receptor (Homo sapiens) (UniProt P03372); assay: qHTS assay to identify small molecule agonists of the estrogen receptor alpha (ER-alpha) signaling pathway (AID 743075; calls by dose curve; note: potency is the fitted concentration of half-maximal effect)
[11] = qHTS assay to identify small molecule antagonists of the estrogen receptor alpha (ER-alpha) signaling pathway using the BG1 cell line - cell viability counter screen (AID 743081);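 note: compound given together with 17beta-estradiol as the ER stimulus; nearly all actives have a fitted effect of over 45% in size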; note: potency is the fitted concentration of half-maximal effect
Aromatase (Homo sapiens) = Aromatase (Homo sapiens) (UniProt P11511); assay: qHTS assay to identify aromatase inhibitors (AID 743083); note: series mostly up to about 70 µM; nearly all actives have a fitted effect of over 55% in size
[12] = qHTS assay for identifying genotoxic compounds that show differential cytotoxicity against isogenic chicken DT40 cell lines with known DNA damage response pathways - wild type cell line (AID 743012); note: nearly all actives have a fitted effect of over 60% in size; note: potency is the fitted concentration of half-maximal effect
Summary of the method: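 Using parental DT40 (300 cells/well), compounds delivered in DMSO incubate 40 h at 37 C/5% CO2. CellTiter-Glo reagent then stands 30 min at room temperature, and luminescence gives cell viability.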

[13] = qHTS assay to identify small molecule antagonists of the androgen receptor (AR) signaling pathway using the MDA cell line - cell viability counter screen (AID 743041; note: nearly all actives have a fitted effect of over 45% in size; note: potency is the fitted concentration of half-maximal effect)
Summary of the method: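 MDA-kb2 AR-luc cells (MMTV-luciferase, AR/GR responsive) treated with compounds plus R1881 agonist for 16 h at 37C. CellTiter-Fluor added at 15.5 h; fluorescence read after 30 min in the same wells.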

[14] = target: Estrogen receptor (Homo sapiens) (UniProt P03372); assay: qHTS assay to identify small molecule agonists of the estrogen receptor alpha (ER-alpha) signaling pathway using the BG1 cell line (AID 743079); note: nearly all actives have a fitted effect of over 20% in size; note: potency is the fitted concentration of half-maximal effect
[15] = qHTS assay to identify small molecule antagonists of the estrogen receptor alpha (ER-alpha) signaling pathway using the BG1 cell line (AID 743080; calls by dose curve;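 note: BG1 cells stimulated with 17beta-estradiol alongside compound; series mostly up to about 70 µM; nearly all actives have a fitted effect of over 25% in size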)
Summary of the method: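 Quantitative HTS on the Tox21 10K library: BG1 cells with endogenous ER-alpha and ERE-luciferase reporter, 17beta-estradiol stimulation, 21.5 h compound exposure, luminescence endpoint with parallel fluorescence cytotoxicity counter-read.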

Chain of Estrogen receptor (Homo sapiens) (P03372 whole entry, looked up): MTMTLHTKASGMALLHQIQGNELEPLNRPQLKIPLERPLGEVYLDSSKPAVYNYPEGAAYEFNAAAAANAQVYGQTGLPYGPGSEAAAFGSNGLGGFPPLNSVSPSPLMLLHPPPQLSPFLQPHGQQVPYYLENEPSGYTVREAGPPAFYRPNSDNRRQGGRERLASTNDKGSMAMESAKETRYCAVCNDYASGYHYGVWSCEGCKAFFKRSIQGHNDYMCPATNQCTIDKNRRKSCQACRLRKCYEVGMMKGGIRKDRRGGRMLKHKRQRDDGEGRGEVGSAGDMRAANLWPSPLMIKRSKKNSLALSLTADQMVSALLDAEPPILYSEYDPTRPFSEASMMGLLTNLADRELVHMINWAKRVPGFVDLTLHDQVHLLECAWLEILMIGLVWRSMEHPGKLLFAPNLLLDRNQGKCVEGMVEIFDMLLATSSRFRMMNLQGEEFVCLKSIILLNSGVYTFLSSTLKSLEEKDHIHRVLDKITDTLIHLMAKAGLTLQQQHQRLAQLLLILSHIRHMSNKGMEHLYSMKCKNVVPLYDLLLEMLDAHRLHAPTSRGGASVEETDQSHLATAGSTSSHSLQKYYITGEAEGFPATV
Chain of Aromatase (Homo sapiens) (P11511 whole entry, looked up): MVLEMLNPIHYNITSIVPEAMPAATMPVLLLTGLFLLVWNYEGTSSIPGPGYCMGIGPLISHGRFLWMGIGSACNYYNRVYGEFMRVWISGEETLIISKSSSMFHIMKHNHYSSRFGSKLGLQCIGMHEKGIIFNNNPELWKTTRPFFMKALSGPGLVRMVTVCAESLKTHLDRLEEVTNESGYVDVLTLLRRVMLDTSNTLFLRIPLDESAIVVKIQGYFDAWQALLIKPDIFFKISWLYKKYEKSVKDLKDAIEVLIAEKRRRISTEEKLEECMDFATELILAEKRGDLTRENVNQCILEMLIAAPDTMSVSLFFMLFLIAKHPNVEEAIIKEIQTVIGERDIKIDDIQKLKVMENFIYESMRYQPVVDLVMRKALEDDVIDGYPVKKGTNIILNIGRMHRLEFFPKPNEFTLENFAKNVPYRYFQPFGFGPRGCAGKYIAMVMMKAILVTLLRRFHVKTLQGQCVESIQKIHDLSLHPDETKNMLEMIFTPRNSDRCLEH

Compound | Potency [1] | Potency [2] | Potency [3] | outcome [4] | Potency [5] | Potency [6] | outcome [7] | Potency [8] | outcome [9] | Potency [10] | Potency [11] | Potency (Aromatase (Homo sapiens)) | Potency [12] | Potency [13] | Potency [14] | Potency [15]
NC(N)=NC(N)=NCCc1ccccc1 | inactive | 29.8 µM (active) and 17.1 µM (active) and 27.3 µM (active) | 17.1 µM (active) [middle of 4 runs] | inactive | inactive | 60.8 µM (active) | inactive | inactive | inactive | inactive | inactive | inactive |  |  |  | 
CC1=C(/C=C/C(C)=C/C=C/C(C)=C/C(=O)O)C(C)(C)CCC1 | inactive | 77 µM (active) and 61.1 µM (active) | 29.8 µM (active) and 61.2 µM (active) and 54.4 µM (active) | inactive | inactive |  |  |  | inactive |  | inactive | inactive | 33.5 µM (active) and 54.4 µM (active) | inactive |  | 
Nc1cccc(N)c1 | inactive | 17.2 µM (active) and inactive | 61 µM (active) and inactive | inactive | inactive | inactive | inactive |  | inactive |  | inactive | inactive | inactive | inactive |  | 
O=C(OCc1ccccc1)c1ccccc1 | inactive | inactive | inactive | inactive | inactive | inactive | inactive |  | inactive |  | inactive | inactive | inactive | inactive |  | 
O=[N+]([O-])c1ccc(O)cc1 | inactive | inactive and 43.3 µM (active) and 54.5 µM (active) | inactive and 54.5 µM (active) | inactive | 61.1 µM (active) |  |  | inactive | inactive | inactive | inactive | inactive | 27.3 µM (active) and 61.1 µM (active) | inactive | inactive | inactive
CN/C(=C\[N+](=O)[O-])NCCSCc1ccc(CN(C)C)o1 | inactive | inactive | inactive | inactive | inactive |  |  | inactive | inactive | inactive | inactive | inactive | inactive | inactive | inactive | 
CCCCC/C(C=O)=C\c1ccccc1 | inactive | inactive | inactive | inactive | inactive and 61.2 µM (active) | inactive | inactive |  | inactive |  | inactive | inactive | inactive | inactive |  | 
CO[C@H]1C=CO[C@@]2(C)Oc3c(C)c(O)c4c(O)c(c(/C=N/N5CCN(C)CC5)c(O)c4c3C2=O)NC(=O)/C(C)=C\C=C[C@H](C)[C@H](O)[C@@H](C)[C@@H](O)[C@@H](C)[C@H](OC(C)=O)[C@@H]1C | inactive | 29.8 µM (active) and 24.6 µM (active) | 26.6 µM (active) and 15.5 µM (active) | inactive | 26.6 µM (active) and 34.8 µM (active) | inactive | inactive |  | inactive |  | 23.7 µM (active) and 34.8 µM (active) | inactive | 21.1 µM (active) and 31 µM (active) | 26.6 µM (active) |  | 
CC(=O)CCC(C)C | inactive | inactive | inactive | inactive |  | inactive | inactive | inactive | inactive | inactive | inactive | inactive | inactive | inactive | inactive | 
CCCCCCCC(=O)OCC(O)CO (stereo not drawn) | inactive | inactive | inactive | inactive | inactive | inactive | inactive |  | inactive |  | inactive | inactive | inactive | inactive |  | 
O=C(O)Cc1cccc2ccccc12 | inactive | inactive | inactive | inactive | inactive | inactive | inactive |  | inactive |  | inactive | inactive | inactive | inactive |  | 
CCOCCO | inactive | inactive | inactive | inactive | inactive | inactive | inactive |  | inactive |  | inactive | inactive | inactive | inactive |  | 
NC(=O)NO | inactive | inactive and 61.1 µM (active) | inactive | inactive | inactive | inactive | inactive |  | inactive |  | inactive | inactive | inactive | inactive |  | 
Nc1ccc(N=Nc2ccccc2)c(N)n1 | inactive | 4.22 µM (active) | 7.5 µM (active) | inactive | 21.1 µM (active) and 34.6 µM (active) |  |  | 49.2 µM [inhibitor] (active) | inactive | 13.4 µM [inconclusive] (active) and inactive | 23.7 µM (active) and 54.8 µM (active) | inactive | 4.22 µM (active) and 61.1 µM (active) | inactive | 2.11 µM (active) and 2.45 µM (active) and 2.17 µM (active) | 
CC(C)CC(C)CC(O)CC(C)C (stereo not drawn) | inactive | inactive | inactive | inactive | inactive | inactive | inactive |  | inactive |  | inactive | inactive | inactive | inactive |  | 
COC1=CC(=O)C[C@@H](C)[C@]12Oc1c(Cl)c(OC)cc(OC)c1C2=O | inactive | 30.4 µM (active) and 30.6 µM (active) | 30.4 µM (active) and 27.3 µM (active) | inactive |  | 11.9 µM (active) and 27.1 µM (active) and 27.3 µM (active) | inactive | 10.7 µM [inconclusive] (active) and 5.45 µM [inconclusive] (active) and 6.92 µM [inhibitor] (active) | inactive | inactive | inactive |  | 26.6 µM (active) and 54 µM (active) and 27.3 µM (active) | inactive | inactive | inactive
